# Inconclusive results are not listed. Activity calls are given as the source filed them. Calls follow the shape of the dose curve; as a rule, active = well fitted inhibition curve with a large enough effect; inconclusive = small, poorly fitted or top-dose-only effect; inactive = flat fitted curve, though single readings scatter.
# Target: Tyrosyl-DNA phosphodiesterase 1 (Homo sapiens) (UniProt Q9NUW8)
# Test: Confirmation Assay for Inhibitors of Tyrosyl-DNA Phosphodiesterase (TDP1) (AID 489007); also: nearly all actives have a fitted effect of over 40% in size
# Details: recombinant human TDP1 enzymatic activity, dose-response
# Method in brief: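 AlphaScreen assay of tyrosine-FITC cleavage from a biotinylated DNA substrate (15 nM) by E. coli-expressed human Tdp1 (1 nM). Sequence: compound preincubation 15 min, reaction 5 min, bead detection 10 min, all at room temperature. No-enzyme wells give maximum signal.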
# Potency is read from the fitted curve at half-maximal effect.
# Chain of Tyrosyl-DNA phosphodiesterase 1 (Homo sapiens) (Q9NUW8 whole entry, looked up): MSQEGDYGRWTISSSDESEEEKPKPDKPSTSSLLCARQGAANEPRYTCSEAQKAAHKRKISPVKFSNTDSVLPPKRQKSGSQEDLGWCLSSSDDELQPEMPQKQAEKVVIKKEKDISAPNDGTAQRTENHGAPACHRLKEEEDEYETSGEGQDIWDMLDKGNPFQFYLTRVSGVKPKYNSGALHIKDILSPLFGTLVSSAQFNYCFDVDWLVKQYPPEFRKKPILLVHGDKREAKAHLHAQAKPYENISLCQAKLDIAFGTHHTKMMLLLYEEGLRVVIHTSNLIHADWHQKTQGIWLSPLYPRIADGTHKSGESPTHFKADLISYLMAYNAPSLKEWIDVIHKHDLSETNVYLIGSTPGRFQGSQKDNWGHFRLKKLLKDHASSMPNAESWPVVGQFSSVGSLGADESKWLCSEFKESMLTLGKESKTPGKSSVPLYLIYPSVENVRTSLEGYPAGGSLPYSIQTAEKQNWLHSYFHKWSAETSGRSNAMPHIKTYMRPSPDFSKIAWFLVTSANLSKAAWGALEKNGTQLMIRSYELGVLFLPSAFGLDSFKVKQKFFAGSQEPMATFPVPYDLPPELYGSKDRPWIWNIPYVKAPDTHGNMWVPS
row,SMILES,Potency
1,Oc1cc(O)c2c(c1)OC(c1cc(O)c(O)c(O)c1)C(O)C2 (stereo not drawn),5.01 µM (active)
2,Nc1nc(/C(=C/CC(=O)O)C(=O)NC2C(=O)N3C(C(=O)O)=CCSC23)cs1 (stereo not drawn),12.6 µM (active)
3,CCOC(=O)CCCc1cc[c]([Sb](=[O])([OH])[OH])cc1,0.794 µM (active)
4,[O]=[Sb]([OH])([OH])[c]1ccccc1,6.31 µM (active)
5,C[C@H](CCC(=O)O)[C@H]1CC[C@@H]2[C@H]3CC[C@H]4C[C@H](O)CC[C@]4(C)[C@@H]3CC[C@@]21C,100 µM (active)
6,CCOC(=O)C1CCN(/C=C2/C(=O)NC(=O)N(Cc3ccco3)C2=O)CC1,44.7 µM (active)
7,O=C1NC(=O)N(c2ccc3c(c2)OCO3)C(=O)/C1=C\c1ccc(-c2ccccc2C(=O)O)o1,3.16 µM (active)
8,CN(C)c1ccc(/C=C2/C(=O)NC(=O)N(Cc3ccco3)C2=O)cc1,100 µM (active)

# Reference: PubChem BioAssay (NCATS)
